From PubChem
The list is not random: actives were taken first. Their share in the collection is about 7.3%.
HCV inhibitor – blocks hepatitis C virus. AID 651820. Potency, µM (titrated, usually from 41.8 µM), hits mostly inhibitors. Huh7.5.1 HCVcc-Cre infection, luciferase reporter, 44 h. actives 3.4% (n = 340,000); active means well fitted inhibition curve with a large enough effect; inconclusive means small, poorly fitted or top-dose-only effect, or another doubt; inactive means no such curve, though single readings can be large or run the other way
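1,000 cells/well; 4 h culture; + compound; + HCVcc-Cre (~0.5 moi); 44 h; luciferase substrate, RT 15 min; read 15 sec.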
HCMV inh – human cytomegalovirus inhibition. HFF cells, HCMV-luciferase reporter, 72 h; hits give low values. activity change, negative = inhibition, % at 57.5 µM. actives 4.5% (n = 410,000); in the data active means activity change below about -60%; inconclusive means no clear call, values can overlap the other calls; inactive means above about -39%
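Steps: HFFs plated, 16 h 37C; compounds added; HCMV-luciferase added to MOI 1 PFU/cell; 72 h 37C; OneGlo reagent, 5 min room temperature; luminescence read, normalized to controls.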
VACV mCherry inh – inhibitors of vaccinia virus infection (mCherry reporter signal); Vaccinia virus mCherry reporter infection, fluorescence; Potency, µM (series often up to 36.5 µM), actives largely listed as inhibitors; actives 0.63% (n = 310,000); AID 720579; calls by dose curve; tested in A549 cells; further: nearly all actives have a fitted effect of over 35% in size
VACV Venus inh – vaccinia inhibition (Venus reporter). Potency, µM (highest dose often 36.5 µM), usual class: inhibitors. Vaccinia virus Venus reporter expression, fluorescence. AID 720580. actives 0.46% (n = 330,000); calls by dose curve; tested in A549 cells; further: nearly all actives have a fitted effect of over 30% in size
FMDV antiviral – foot and mouth disease virus antiviral activity | FMDV antiviral cell-based qHTS | Potency, µM (titrated, usually from 57.9 µM), usual class: inhibitors | actives 1.2% (n = 410,000); calls by dose curve; tested in HEK293T cells; further: read-out not given here; nearly all actives have a fitted effect of over 45% in size
Hits are given with their value; – = inactive; ? = inconclusive; · = no result shown; [ ] = remark or other dose.

SMILES	HCV inhibitor	HCMV inh	VACV mCherry inh	VACV Venus inh	FMDV antiviral
CCOc1ccc(S(=O)(=O)N2CCN(C(=O)c3ccc(Cl)c(S(=O)(=O)N4CCOCC4)c3)CC2)cc1	–	-60.3	·	·	?
COCCCNCCCCOc1cccc(Br)c1	?	–	–	–	–
CN1CCN(c2ccc(Nc3nccc4[nH]c(-c5cccnc5)cc34)cc2)CC1	·	–	·	·	·
CCOC(=O)/C=C/C(=O)OCC(=O)Nc1cccc(Cl)c1Cl	–	–	–	–	–
COc1cc(CNCCc2c[nH]c3ccccc23)cc(OC)c1OC	·	–	–	–	–
CCc1ccc(NC(=O)CSC2=C(C#N)C(c3ccc4c(c3)OCO4)CC(=O)N2)cc1 (centres undefined)	11.2µM	-77.0	–	–	·
Cc1cccc(CNc2nc3cnc(-c4ccc(F)cc4)cc3n2C)c1	·	–	·	·	·
Cc1ccc(S(=O)(=O)N2CCN(C(=O)c3ccccc3Cc3ccccc3)CC2)c(C)c1	–	–	–	–	?
Fc1ccccc1N1CCN(C(c2ccnc3ccccc23)c2nnnn2-c2ccc3c(c2)OCCO3)CC1 (centres undefined)	·	–	–	–	–
C#CCN1CC(COCCCC)Oc2cccc(Oc3ccc(C(C)(C)C)c(C)c3)c2S1(=O)=O (centres undefined)	·	–	·	·	·
CC(C)c1ccc(NC(=O)c2cnc3sc(N4CCOCC4)nn3c2=O)cc1	·	–	–	?	?
O=C(Nc1cccc(-c2csc(Nc3ccccc3)n2)c1)c1ccccc1	?	–	5µM	?	–
CC1CCCCN1S(=O)(=O)c1ccc(C(=O)N(CCCN(C)C)c2nc3cc4c(cc3s2)OCO4)cc1 (centres undefined)	–	-70	–	–	–
CC(C)=CCOc1ccc([C@@H]2COc3c(ccc4c3C=CC(C)(C)O4)C2)c(O)c1	4.5µM	?	–	–	?
O=C(Cn1ncc2c3ccccc3n(Cc3ccccc3)c2c1=O)N1CCN(c2ncccn2)CC1	10µM	·	·	·	?
O=C(Nc1ccc2oc(-c3cccnc3)nc2c1)c1ccc(Br)o1	–	–	·	–	–
O=C(O)c1ccc(N=Nc2c(O)ccc3ncccc23)cc1	–	?	–	?	5.6µM
Cc1ncc(CO)c(CNc2ccc(Oc3ccccc3)cc2)c1O	11.2µM	-70.1	?	–	–
CCCCC(=O)OC1=C(C(=O)c2ccccc2)N(CC)S(=O)(=O)c2ccccc21	·	?	–	–	–
CC(=O)Nc1ccc(NC(=O)Cn2c(=O)n(-c3ccccc3)c(=O)c3oc4ccccc4c32)cc1	–	–	–	–	–
O=C(NC1CCN(Cc2ccccc2)CC1)c1cccc(S(=O)(=O)Nc2ccc(Br)cc2)c1	?	-69	–	?	–
COc1cccc(NC(=O)CN(C)C(=O)c2cc(-c3ccco3)nc3ccccc23)c1	–	–	–	–	–
Cc1cc(-c2nnc(SCCC(=O)Nc3ccccc3)o2)no1	–	-85	–	–	–
CC(C)(C)OC(=O)C[C@@H]1C/C=C\C[C@H](CC(=O)N(CCO)Cc2ccccc2)C(=O)N2CCC[C@H]2COC1=O	1.1µM	–	–	–	–
CCN1CCN(c2ccc(S(=O)(=O)N3CCOCC3)cc2NC(=O)/C=C/c2ccc([N+](=O)[O-])cc2)CC1	25µM	–	?	?	–
SMILES	HCV inhibitor	HCMV inh	VACV mCherry inh	VACV Venus inh	FMDV antiviral
CCc1nc(NC(=O)Cc2csc(C)n2)sc1C(=O)OC	–	–	·	·	–
COc1ccc(CN2C(=O)CCC2(C)c2nnnn2-c2ccc3c(c2)OCCO3)cc1 (centres undefined)	·	–	–	–	–
O=C(Nc1nc(-c2ccncc2)cs1)c1ccco1	–	–	–	–	–
Cc1cc(Br)c2[nH]c3c(c2c1)CCCC3=O	10µM	–	·	?	–
CCOC(=O)C(C(C)=O)C(c1ccc(OC)cc1)C(C(C)=O)C(=O)OCC (centres undefined)	–	–	·	–	–
COCCNc1nc(-c2ccccc2)nc2ccccc12	?	–	–	–	–
CC1CCN(C(=O)c2[nH]cnc2C(=O)Nc2ccc(Cl)cc2)CC1	–	?	–	?	–
Cc1ccc2cccc(NC(=O)C(C)(C)Oc3ccc(Br)cc3)c2n1	·	–	–	–	–
Cc1c(C(=O)NNC(=O)c2ccccc2O)oc2ccc(Br)cc12	–	–	–	–	–
CCn1c(CCNC(=O)c2ccc(Cl)c(Cl)c2)nnc1SCCOc1ccc(OC)cc1	–	-65	·	·	40µM
C=C(CN(C)C)C(=O)c1ccc(OC2OC(COC(C)=O)C(OC(C)=O)C(OC(C)=O)C2OC(C)=O)cc1 (centres undefined)	?	–	?	?	10µM
